Results: PubChem BioAssay (NCI)
“And” between values parts separate entries of the source, which are not always exact repeats. Equal values may be shown once. The panel holds about 83,000 compounds, 20% with a hit somewhere; the sample as a whole holds those more often.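 The endpoint reported here, percent growth, reads 100 for growth as untreated, 0 for no net growth and -100 for all cells dead.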 The source made the active and inactive calls. The calls were made as follows: active = growth percent below 10; inactive = the rest.

Test system: MDA-MB-468 breast
Test: NCI-60 one-dose screen, 48 h (100 = growth as untreated, 0 = no growth, -100 = all killed)
Details: 10 µM unless noted

Row | Compound | growth
1 | C#CCC#CCN1CCC[C@H]1C(=O)NCC(=O)OC | 99.1% (inactive)
2 | C=C(C)[C@@H]1CCC[C@]2(C(=O)N3CCN(C)CC3)CC[C@]3(C)[C@@H](CC[C@@H]4[C@@]5(C)CC/C(=N\NC(=O)c6ccncc6)C(C)(C)[C@@H]5CC[C@]43C)[C@@H]12 | 113% (inactive)
3 | Oc1ccccc1-c1nnc(SCc2ccc(O)c3ncccc23)o1 | 44.4% (inactive)
4 | NC1=NN(O)C2=CC([N+](=O)[O-])C=CC2=N1 (centres undefined) | 107% (inactive)
5 | O=c1oc2ccc(Br)cc2c(=O)n1-c1ccc(I)cc1F | -0.692% (active)
6 | C#CCCCCCCC[C@@H]1OC(=O)[C@H]([C@@H](C)CC)NC(=O)[C@H]([C@@H](C)CC)NC(=O)CC(=O)[C@@H]1C | 95.3% (inactive)
7 | CS(=O)(=O)c1ccc(C(=O)N/N=C/c2ccccc2Cl)cc1 | 96.1% (inactive)
8 | Cc1ccc2[nH]cc(-c3nc(-c4cn(C)c5ncccc45)cs3)c2c1 | -0.335% (active)
9 | Clc1ccc(-c2n[nH]c3c2Cc2ccccc2-3)cc1Cl | 75.3% (inactive)
10 | CC(Oc1ccc(C(=O)NS(=O)(=O)C(C)(C)C)cc1C(F)(F)F)c1ccc(Oc2ccccc2)cn1 (centres undefined) | 71.8% (inactive)
11 | COc1ccc2[nH]cc(-c3noc(C(=O)c4cn(C)c5ccc(F)cc45)n3)c2c1 | 102% (inactive)
12 | CNC(=O)c1cc(Oc2ccc3nc(Nc4cc(Cl)cc(Cl)c4)ccc3c2)ccn1 | 54.1% (inactive)
13 | COc1ccc(-n2nc(C)c3c(Oc4ccc(NC(=O)Nc5c(Cl)cccc5Cl)cc4)ncnc32)cc1 | 107% (inactive)
14 | O=S1(=O)C=C(c2ccccc2)C(c2ccccc2)=C1 | -68.5% (active)
15 | CC1C(/C=N/NC(N)=S)C(C#N)(C#N)C1(C#N)C#N (centres undefined) | 113% (inactive)
16 | N=C(N)c1ccc(-c2ccc(-c3ccccc3)s2)cc1 | -39.2% (active)
17 | C[C@@H]1CC[C@@H]2[C@@H]1[C@H](OC(=O)/C=C/c1ccccc1)[C@]1(c3ccccc3)C[C@@H](NC(=O)CO)[C@@]2(C)O1 | 98.3% (inactive)

Row | Compound | growth
18 | Cc1ccc2c(C(C[N+](=O)[O-])c3ccccc3F)c(-c3ccccc3)[nH]c2c1 (centres undefined) | 10.5% (inactive)
19 | CC(C)=CCC[C@](C)(O)[C@H]1CC[C@]2(C)[C@@H]1CC[C@@H]1[C@@]3(C)CCC(NC(=O)c4ccccc4C(=O)O)C(C)(C)[C@@H]3CC[C@]12C (some centres undefined) | 89.4% (inactive)
20 | COCCC[C@H]1O[C@@](O)([C@H](C)[C@@H]2CC(OC)C(O)/C=C(C)/C=C(C)/C=C(\C)C(OC3O[C@@H](C)[C@H](O)C(O)[C@@H]3O)C(C)/C=C(C)/C=C(OC)/C=C(\C)C(=O)O2)C(OC)C(O)[C@]1(C)O[C@H]1C[C@@H](O)[C@H](O[C@H]2C[C@](C)(O)[C@H](O)C(C)O2)C(C)O1 (some centres undefined) | 9.61% (active)
21 | CCCCCCCCCCN1CC2CCCCC2C1 (centres undefined) | 54.7% (inactive)
22 | COc1cc2c3c(n([C@@H]4CCOC4)c(=O)c2cc1OC)-c1cc2c(cc1C3=O)OCO2 | 11.2% (inactive)
23 | N#CC1C(=O)SC2c3ccccc3C(=O)c3ccccc3C12 (centres undefined) | 89.4% (inactive)
24 | CN1CCN(Cc2ccc(NC(=O)c3cncc(C#Cc4cnc5ccc(OCC(C)(C)O)nn45)c3)cc2C(F)(F)F)CC1 | -40.2% (active)
25 | CCCCNC(=O)Oc1ccc(/C(=C(\C)c2ccc(OC)cc2)c2ccc(OCCN3CCCCC3)cc2)cc1 | 64.4% (inactive)
26 | c1ccc(-c2cn3nc(-c4c[nH]c5ccccc45)sc3n2)cc1 | 77.9% (inactive)
27 | COc1cc(/C=N\Nc2ccccc2)ccc1OC(=O)c1ccccc1 | 44.2% (inactive)
28 | CCOC(=O)C(Nc1ccccc1)C(=O)OCC | 104% (inactive)
29 | Cn1c(-c2ccccc2)c(/C=C/C2=[N+](C)c3ccccc3C2(C)C)c2ccccc21 | -16.5% (active)
30 | O=C1/C(=C/c2ccc(O)c(O)c2)COc2ccc(-c3ccccc3)cc21 | 6.16% (active)
31 | Cc1ccc(-c2c(-c3ccccc3)c(=O)oc3ccc(C)cc23)cc1 | 97.3% (inactive)
32 | O=C(/C=C/C=C/c1ccc2c(c1)OCO2)N1CCCCC1 | 106% (inactive) and 105% (inactive)
33 | CN1CCN(Cc2ccc(NC(=O)c3cncc(C#Cc4cnc(N)cc4C#N)c3)cc2C(F)(F)F)CC1 | -4.22% (active)
34 | CCOC(=O)c1[nH]c(=O)c2c(C)nc(-c3ccccc3)cc2c1O | 92.9% (inactive)
